# Read-outs that look alike come from different tables or passages of the source.
# Assays:
# Conditions in all cases: n = 1
# QSK = system: QSK
# RAF1 = system: RAF1
# RET = system: RET
# RIOK1 = system: RIOK1
# RIOK2 = system: RIOK2
# RIOK3 = system: RIOK3
# RIPK1 = system: RIPK1
# RIPK2 = system: RIPK2
# RIPK4 = system: RIPK4
# RIPK5 = system: RIPK5
# [1] = concentration: 1 μM, replicates: in singlicate
# 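Further: KINOMEscan kinase panel screen.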
Compound,%Inh (QSK; [1]) [%],%Inh (RAF1; [1]) [%],%Inh (RET; [1]) [%],%Inh (RIOK1; [1]) [%],%Inh (RIOK2; [1]) [%],%Inh (RIOK3; [1]) [%],%Inh (RIPK1; [1]) [%],%Inh (RIPK2; [1]) [%],%Inh (RIPK4; [1]) [%],%Inh (RIPK5; [1]) [%],%Inh (QSK; 1 µM) [%],%Inh (RAF1; 1 µM) [%],%Inh (RET; 1 µM) [%],%Inh (RIOK1; 1 µM) [%],%Inh (RIOK2; 1 µM) [%],%Inh (RIOK3; 1 µM) [%],%Inh (RIPK1; 1 µM) [%],%Inh (RIPK2; 1 µM) [%],%Inh (RIPK4; 1 µM) [%],%Inh (RIPK5; 1 µM) [%]
CS(=O)(=O)c1ccc(-c2c(-c3ncn[nH]3)sc(N3CCOCC3)c2C#N)cc1,0,0,5,0,0,0,6,0,0,18,,,,,,,,,,
Nc1nc(-c2nccs2)c(-c2ccnc3ccccc23)s1 [GW693542],0,15,37,24,6,38,0,14,5,0,,,,,,,,,,
Cc1ccc(NC(=O)Nc2cccc(C(F)(F)F)c2)cc1 [GSK955403],,,,,,,,,,,0,8,0,17,0,0,7,8,0,0

# From publication PMC5540273 (PLoS ONE, 2017)
